AmpC inh no detg: blocks E. coli AmpC beta-lactamase in detergent-free assay. Potency, µM (top dose mostly 57.1 µM), actives largely listed as inhibitors. AID 485341. AmpC nitrocefin hydrolysis, absorbance 480 nm, 0.0001% Triton. 330,000 compounds, 0.52% hits; further: nearly all actives have a fitted effect of over 20% in size
Target sequence (P00811 whole entry, looked up): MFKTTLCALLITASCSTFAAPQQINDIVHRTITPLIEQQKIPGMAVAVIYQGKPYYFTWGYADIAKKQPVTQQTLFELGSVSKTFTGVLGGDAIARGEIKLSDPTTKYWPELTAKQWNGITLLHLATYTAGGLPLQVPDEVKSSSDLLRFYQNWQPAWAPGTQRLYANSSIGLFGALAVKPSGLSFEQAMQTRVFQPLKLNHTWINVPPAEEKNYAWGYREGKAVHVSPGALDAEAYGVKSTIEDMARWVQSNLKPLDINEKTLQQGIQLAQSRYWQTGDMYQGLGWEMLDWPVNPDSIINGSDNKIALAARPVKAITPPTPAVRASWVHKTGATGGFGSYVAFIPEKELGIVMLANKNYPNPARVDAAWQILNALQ
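AmpC (5.3 nM in the dispensed reagent) in 20 mM phosphate pH 7.0 with 0.01% (detergent screen) or 0.0001% Triton X-100 was preincubated with compounds for 15 min at room temperature. Nitrocefin was then added from an 800 uM solution, and hydrolysis was followed at 480 nm.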
AmpC inh detg: inhibitors of E. coli AmpC beta-lactamase with detergent; AID 485294; Potency, µM (top dose mostly 114 µM), hits mostly inhibitors; P00811; AmpC hydrolysis of nitrocefin, absorbance 480 nm, 0.01% Triton; 370,000 compounds, 0.041% hits; further: nearly all actives have a fitted effect of over 25% in size
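AmpC (5.3 nM in the dispensed reagent) in 20 mM phosphate pH 7.0 with 0.01% (detergent screen) or 0.0001% Triton X-100 was preincubated with compounds for 15 min at room temperature. Nitrocefin was then added from an 800 uM solution, and hydrolysis was followed at 480 nm.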
Sm TGR inh: S. mansoni TGR enzyme inhibition. Q962Y6. 360,000 compounds, 3% hits. Potency, µM (highest dose often 114 µM), most hits filed as inhibitors. AID 485364. purified TGR, DTNB reduction, TNB absorbance 405 nm; further: nearly all actives have a fitted effect of over 60% in size
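TGR 20 nM + NADPH 100 uM (dispensed conc.), cpd preinc 15 min RT; start with NADPH (500 uM addition) then DTNB (15 mM addition). Kinetic TNB absorbance, 405 nm filter. Four-parameter Hill fit across titration.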
Pf growth 96h: inhibits malaria parasite growth, 96 h | AID 504834 | P. falciparum luciferase reporter growth, 96 h | 320,000 compounds, 6.9% hits | Potency, µM (highest dose often 28.7 µM), usual class: inhibitors
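Plates of compound plus infected erythrocytes (2% hematocrit, 0.05% parasitemia final) incubate 96 hours, 37 C, 5% CO2. Detection reagent added; reduced luminescence from the parasites' luciferase reporter flags inhibition.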
SARS PLpro yeast: inhibitors of SARS-CoV papain-like protease in yeast. S. cerevisiae expressing SARS-CoV PLpro, growth rescue. Potency, µM (highest dose often 32.9 µM), actives largely listed as activators. 330,000 compounds, 0.19% hits. AID 485353; calls by dose curve; further: nearly all actives have a fitted effect of over 55% in size
Pf growth 48h: P. falciparum growth inhibition at 48 hours (one generation); P. falciparum luciferase growth in erythrocytes, 48 h; Potency, µM (doses to about 28.7 µM), hits mostly inhibitors; AID 504832; 310,000 compounds, 5.9% hits
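Luciferase-expressing P. falciparum in infected erythrocytes (2% hematocrit, 0.1% parasitemia final) in RPMI 1640/0.5% Albumax were exposed to compound for 48 hours at 37 C, 5% CO2; growth read as luminescence.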
Each line names hits and unclear results; the compound was inactive in the other large screens. Only some compounds are listed: those with a hit (about 12% of all), similar ones and a draw of the others. Unless noted, the call rests on the fitted dose curve; in most records, active means well fitted curve in the direction sought with a large enough effect; inconclusive means small, poorly fitted or top-dose-only effect, or another doubt; inactive means no such curve, though single readings can be large; an effect the other way counts as inactive or inconclusive.

CC(NC(=O)/C=C/c1ccco1)c1nc2ccccc2n1Cc1ccccc1F (centres undefined)	Sm TGR inh 35.5µM, Pf growth 96h 10.4µM, Pf growth 48h inconclusive
O=C(COC(=O)c1c2c(nc3ccccc13)CCCC2)Nc1ccc2c(c1)OCO2	Pf growth 96h 10µM, Pf growth 48h inconclusive
CCOC(=O)c1ccc(NC(=O)NCc2ccccc2OC)cc1	Pf growth 96h 13µM, Pf growth 48h inconclusive
Cc1cc(CSc2ccccc2)ccc1NC(=O)c1ccc(Cl)c([N+](=O)[O-])c1	Pf growth 96h inconclusive
COc1ccc(-n2c(C)cc(C(=O)CN3C(=O)NC4(CCCc5sccc54)C3=O)c2C)cc1 (centres undefined)	AmpC inh detg inconclusive, Pf growth 96h 4.65µM, Pf growth 48h inconclusive
CCOc1ccc(C(=O)CC(Sc2ccc(C)cc2)C(=O)O)cc1 (centres undefined)	Sm TGR inh 3.2µM
COc1cc2cc(CN(CCCO)S(=O)(=O)c3ccccc3Cl)c(=O)[nH]c2cc1OC	Pf growth 96h inconclusive, Pf growth 48h inconclusive
COc1ccc2nc(NC(=O)C3CCN(S(=O)(=O)c4cccc5nsnc45)CC3)sc2c1	Pf growth 96h 10.4µM, Pf growth 48h inconclusive
Cc1ccc(-n2nnnc2-c2ccco2)cc1	Pf growth 96h inconclusive
COc1ccccc1CCNC(=O)C(=O)Nc1cc2c3c(c1)CC(=O)N3CCC2	Pf growth 96h 1.04µM, Pf growth 48h 1.17µM
O=C(Cn1cc2c(n1)CCCC2)N1CCCc2ccccc21	none
Cc1cc(C)cc(-n2c(SCC(=O)N3CCc4ccccc43)nc3c([nH]c4ccccc43)c2=O)c1	none (no result: AmpC inh no detg, Pf growth 96h, SARS PLpro yeast, Pf growth 48h)
CCOc1ccc(CNC(=O)C2CCCN(S(=O)(=O)c3ccc4c(c3)CCCC(=O)N4)C2)cc1 (centres undefined)	none (no result: AmpC inh no detg, Pf growth 96h, SARS PLpro yeast, Pf growth 48h)
Cc1ccc(NC(=O)N2CCC3(CC2)Oc2ccccc2C(=O)N3Cc2ccc(F)cc2)cc1	none (no result: AmpC inh no detg, Pf growth 96h, SARS PLpro yeast, Pf growth 48h)
O=C(CSc1nnc(-c2ccccc2F)o1)Nc1ccc(N2CCOCC2)cc1	none
Cc1cc(N2CCN(C)CC2)nc2ccc(NC(=S)N3CCN(c4cccc(Cl)c4)CC3)cc12	Pf growth 48h inconclusive
CCOc1ccc(-c2cn3c(n2)sc2cc(C(=O)NCCCc4ccccc4)ccc23)cc1	none (no result: AmpC inh no detg, Pf growth 96h, SARS PLpro yeast, Pf growth 48h)
CC1CCc2nn(CC(=O)N3CCc4ccccc43)cc2C1 (centres undefined)	Pf growth 96h 10µM (no result: Pf growth 48h)
COCCCn1c(=NC(=O)c2ccncc2)c(C#N)cc2c(=O)n3cccc(C)c3nc21	Pf growth 48h 2.9µM
COc1ccc2c3c(c(=O)oc2c1)C1O[C@](CCCCN2C(=O)c4ccccc4C2=O)(Cc2cc(OC)c(OC)cc21)O3	AmpC inh detg inconclusive, Sm TGR inh inconclusive, Pf growth 48h 1.5µM
COc1ccc(C(=O)Nc2nnc(S(=O)(=O)N3CCCc4ccccc43)s2)cc1	none (no result: AmpC inh no detg, Pf growth 96h, SARS PLpro yeast, Pf growth 48h)
COc1ccc(-n2c(/C=C(\C)O)nc(=O)c3c(C)cc(C)nc32)cc1	Pf growth 48h 0.83µM (no result: Pf growth 96h)
Cc1ccc(C(=O)C(C)N(C(=O)c2ccc(Cl)cc2Cl)N2C(=O)CCCC2=O)cc1 (centres undefined)	Pf growth 96h 11.7µM (no result: Sm TGR inh)
COc1cccc(/C=N/NC(=O)c2ccc(=O)[nH]n2)c1O	Pf growth 48h 5.9µM
O=C(c1ccc2c3c(cccc13)CC2)C1CCCN(Cc2ccc(OCCO)cc2)C1 (centres undefined)	Pf growth 48h 6.57µM
COc1ccc(CNC(=O)C2CCN(S(=O)(=O)c3c(C)noc3/C=C/c3cccs3)CC2)cc1	none (no result: AmpC inh no detg, Pf growth 96h, SARS PLpro yeast, Pf growth 48h)
O=C(CSc1nnc(-c2cccnc2)n1Cc1ccccc1)N1CCOCC1	Pf growth 96h 1.85µM, SARS PLpro yeast inconclusive
COC(=O)Cn1c(=NC(=O)c2ccc(S(=O)(=O)N3CCOCC3)cc2)sc2cc(S(N)(=O)=O)ccc21	Pf growth 96h inconclusive, Pf growth 48h inconclusive
CC(C)(C)n1nnnc1C(c1cccs1)N(Cc1cccnc1)Cc1ccccc1Cl (centres undefined)	SARS PLpro yeast inconclusive, Pf growth 48h 2.9µM

Assay outcomes: PubChem, National Center for Advancing Translational Sciences (NCATS)
